{"source": "PubChem BioAssay AID588689", "about": "(Southern Research Specialized Biocontainment Screening …, 2011)", "target": "Genome polyprotein (Dengue virus type 2 (strain 16681-PDK53)) (UniProt P29991)", "test": "flavivirus cap methylation enzyme inhibition – biochemical, confirmation dose response, primary screen (AID 588689)", "settings": "Dengue-2 NS5 methyltransferase capping enzyme assay, at 25 µM, stronger effect = higher value", "key": {"[1]": {"settings": "measured here: pilot screen replicate inhibition"}}, "note": "Out of some 340,000 compounds screened, about 1,000 (0.29%) were called active. No stated cut-off is given here; in the data, inconclusive means inhibition above about 29% without an active follow-up result; inactive means below that. The list is a sample of the results. Potency and affinity values are given separately.", "data": [{"smiles": "COc1cccc(C(=S)N2CCOCC2)c1OS(=O)(=O)c1ccc(Cl)cc1", "values": [{"measurement": "inhibition", "value": "1.61% (inactive)"}]}, {"smiles": "CC(C)Cc1ccc(C(C)NC(=O)Cc2ccc(S(=O)(=O)N3CCOCC3)s2)cc1", "note": "(stereo unspecified)", "values": [{"measurement": "inhibition", "value": "-1.45% (inactive)"}]}, {"smiles": "O=C(Nc1ccccc1[N+](=O)[O-])c1cccc(N2C(=O)CCC2=O)c1", "values": [{"measurement": "inhibition", "value": "-7.81% (inactive)"}]}, {"smiles": "O=C(O)c1cnc(-c2ccccc2)nc1C(F)(F)F", "values": [{"measurement": "inhibition", "value": "-8.19% (inactive)"}]}, {"smiles": "COC(=O)Nc1nc(-c2ccccc2)c(C(=O)c2ccccc2)s1", "values": [{"measurement": "inhibition", "value": "-4.12% (inactive)"}]}, {"smiles": "COc1cccc(-c2ccc3ncnc(NCc4cccc(C)c4)c3c2)c1", "values": [{"measurement": "inhibition", "value": "-0.8% (inactive)"}]}, {"smiles": "COc1ccc(CNC(=O)/C=C/c2cc3c(cc2Br)OCO3)cc1", "values": [{"measurement": "inhibition", "value": "-8.34% (inactive)"}]}, {"smiles": "COc1cc(C(=O)O)c2c(c1C)OC(=O)c1c(C)cc(O)c(C=O)c1O2", "values": [{"measurement": "inhibition", "value": "0.72% (inactive)"}]}, {"smiles": "COc1cc(/C=C2\\OC(=O)c3c(OC)cccc32)ccc1O", "values": [{"measurement": "inhibition", "value": "-20.1% (inactive)"}]}, {"smiles": "O=C(O)C1C2CCC(O2)C1C(=O)Nc1ccc(Br)cc1F", "note": "(stereo unspecified)", "values": [{"measurement": "inhibition", "value": "-6.36% (inactive)"}]}, {"smiles": "C=CCC[C@@H](Cc1ccc(F)cc1)C(=O)OC[C@@H](Cc1ccccc1)NC(=O)[C@@H](CC=C)CC(=O)N[C@@H](CO)Cc1ccccc1", "values": [{"measurement": "inhibition", "value": "-4.81% (inactive)"}]}, {"smiles": "N=C1/C(=C/c2cccs2)C(=O)N=C2SN=C(SCc3ccccc3)N12", "values": [{"measurement": "inhibition", "value": "-11.6% (inactive)"}]}, {"smiles": "CC(C)CSC1=NSC2=NC(=O)/C(=C\\c3cccs3)C(=N)N12", "values": [{"measurement": "inhibition", "value": "24.3% (inactive)"}]}, {"smiles": "CCCCCCCCCCNC(=O)CCn1[nH]c(=O)c2ccccc2c1=O", "values": [{"measurement": "inhibition", "value": "-4.1% (inactive)"}]}, {"smiles": "Cc1cccc(C)c1OCCn1nnc2ccccc21", "values": [{"measurement": "inhibition", "value": "1.31% (inactive)"}, {"measurement": "inhibition", "setting": "[1]", "value": -3.03, "unit": "%"}]}, {"smiles": "COc1cc(/C=C2/C(=O)N(c3ccc(C(=O)O)cc3)N=C2C)cc(OC)c1O", "values": [{"measurement": "inhibition", "value": "-28.1% (inactive)"}]}, {"smiles": "COc1cc(/C=C2/C(=O)N(c3cccc(Br)c3)N=C2C)cc(OC)c1O", "values": [{"measurement": "inhibition", "value": "-25.2% (inactive)"}]}, {"smiles": "COc1cc(/C=C2\\C(=O)N(CCC#N)N=C2C)ccc1OCC(=O)Nc1ccccc1", "values": [{"measurement": "inhibition", "value": "27.7% (inactive)"}]}, {"smiles": "COc1ccc(/C=C2\\N=C(C)N(c3ccc(C(=O)O)cc3)C2=O)cc1OC", "values": [{"measurement": "inhibition", "value": "-13.8% (inactive)"}]}, {"smiles": "Cc1ccccc1NC(=O)Cn1nnc(S(=O)(=O)c2ccc(C(C)(C)C)cc2)c1N", "values": [{"measurement": "inhibition", "value": "-3.62% (inactive)"}]}, {"smiles": "NC(=O)N/N=C/c1ccc(-c2cccc(C(F)(F)F)c2)o1", "values": [{"measurement": "inhibition", "value": "-7.73% (inactive)"}]}, {"smiles": "Fc1cccc(/C=C2\\CCCC3=C2NC(=S)NC3c2cccc(F)c2)c1", "note": "(stereo unspecified)", "values": [{"measurement": "inhibition", "value": "3.88% (inactive)"}]}, {"smiles": "Cc1ccc(SC2=C(Sc3ccc(C)cc3)C(=O)c3ccccc3C2=O)cc1", "values": [{"measurement": "inhibition", "value": "22.2% (inactive)"}]}, {"smiles": "COC1=C(Nc2ccc(C)cc2)C(=O)c2ccccc2C1=O", "values": [{"measurement": "inhibition", "value": "1.28% (inactive)"}]}, {"smiles": "COc1ccc(CN2CC(C(=O)NCCN3CCOCC3)CC2=O)cc1", "note": "(stereo unspecified)", "values": [{"measurement": "inhibition", "value": "0.54% (inactive)"}]}, {"smiles": "O=C(CN1C(=O)COc2ccc(Cl)cc21)N1CCc2ccccc21", "values": [{"measurement": "inhibition", "value": "-2.43% (inactive)"}]}, {"smiles": "Cc1cc(C)n(-c2nc3ccccc3c(=O)n2OCC#N)n1", "values": [{"measurement": "inhibition", "value": "-1.94% (inactive)"}]}, {"smiles": "CC(=O)Oc1ccc(N(C(C)=O)S(=O)(=O)c2ccc(C)cc2)c2ccccc12", "values": [{"measurement": "inhibition", "value": "-8.55% (inactive)"}]}, {"smiles": "CC(=O)Oc1ccc(N(C(C)=O)S(=O)(=O)c2ccccc2)c2ccccc12", "values": [{"measurement": "inhibition", "value": "6.04% (inactive)"}]}, {"smiles": "O=C(NCCCn1ccnc1)c1ccc(Cl)s1", "values": [{"measurement": "inhibition", "value": "-4.6% (inactive)"}]}, {"smiles": "O=S(=O)(O)c1ccc(N=Nc2ccccc2)cc1", "values": [{"measurement": "inhibition", "value": "-9.54% (inactive)"}]}, {"smiles": "O=S(=O)(Nc1ccc(N=Nc2ccc(O)c3ccccc23)cc1)c1ccccc1", "values": [{"measurement": "inhibition", "value": "6.54% (inactive)"}]}, {"smiles": "O=C(C[n+]1ccc(C(=O)c2ccccc2)cc1)Nc1ccccc1OC(F)F", "values": [{"measurement": "inhibition", "value": "-15.9% (inactive)"}]}, {"smiles": "O=P(C(=S)Nc1ccccc1Cl)(c1ccccc1)c1ccccc1", "values": [{"measurement": "inhibition", "value": "-1.15% (inactive)"}]}, {"smiles": "O=C(Nc1ccccc1)c1ccccc1NS(=O)(=O)c1ccc(Cl)s1", "values": [{"measurement": "inhibition", "value": "10.3% (inactive)"}]}, {"smiles": "Cc1ccc(NC(=O)c2ccccc2NS(=O)(=O)c2ccc(Cl)s2)cc1", "values": [{"measurement": "inhibition", "value": "-0.66% (inactive)"}]}, {"smiles": "COC(=O)[C@]1(C)N[C@H](CN(C)S(=O)(=O)c2ccc(OC)cc2)[C@@H]2C(=O)N(C)C(=O)[C@@H]21", "values": [{"measurement": "inhibition", "value": "-4.63% (inactive)"}, {"measurement": "inhibition", "setting": "[1]", "value": -0.915, "unit": "%"}]}, {"smiles": "Cc1ccc(S(=O)(=O)N2CCOCC2)cc1C(=O)NC1CCCC(C)C1C", "note": "(stereo unspecified)", "values": [{"measurement": "inhibition", "value": "1.47% (inactive)"}]}, {"smiles": "CCCC1=C([O-])C2N=CC=CC2=[N+](c2ccccn2)C1=O", "note": "(stereo unspecified)", "values": [{"measurement": "inhibition", "value": "-1.93% (inactive)"}]}, {"smiles": "COC(=O)C1OC2(OC1C(=O)OC)c1ccccc1-c1ccccc12", "note": "(stereo unspecified)", "values": [{"measurement": "inhibition", "value": "-6.04% (inactive)"}]}, {"smiles": "O=C1c2ccccc2C(O)N1c1ccc(Cl)cc1", "note": "(stereo unspecified)", "values": [{"measurement": "inhibition", "value": "-2.08% (inactive)"}]}, {"smiles": "CC(C)(Oc1ccc(Cl)cc1)C(=O)NC1CCSC1=O", "note": "(stereo unspecified)", "values": [{"measurement": "inhibition", "value": "-4.81% (inactive)"}]}, {"smiles": "CCOC(=O)N1CCC(NC(=S)Nc2ccc3nc(N4CCN(CC)CC4)cc(C)c3c2)CC1", "values": [{"measurement": "inhibition", "value": "-6.96% (inactive)"}]}, {"smiles": "COc1ccc(-c2cc(C(=O)NCCN3CCOCC3)c3ccccc3n2)c(OC)c1", "values": [{"measurement": "inhibition", "value": "-2.05% (inactive)"}]}, {"smiles": "Cc1cccc(N(CC(=O)O)CC(=O)O)c1", "values": [{"measurement": "inhibition", "value": "0.96% (inactive)"}]}, {"smiles": "COc1cccc(C(=O)C(C#N)=C(SC)SC)c1", "values": [{"measurement": "inhibition", "value": "12.4% (inactive)"}]}, {"smiles": "CSC(=CC(=O)c1ccccc1)SC", "values": [{"measurement": "inhibition", "value": "-2.05% (inactive)"}]}, {"smiles": "Cc1c(C(=O)Nc2cccc([N+](=O)[O-])c2)sc2ncn(CC(=O)N3CCOCC3)c(=O)c12", "values": [{"measurement": "inhibition", "value": "-4.39% (inactive)"}]}, {"smiles": "Cc1nc2ccc(Br)cc2c(-c2ccccc2)c1C(=O)O", "values": [{"measurement": "inhibition", "value": "1.96% (inactive)"}]}, {"smiles": "Cc1cccc(Nc2nnc(SCC(=O)NC3CCCc4ccccc43)s2)c1C", "note": "(stereo unspecified)", "values": [{"measurement": "inhibition", "value": "-1.45% (inactive)"}]}, {"smiles": "CC(=O)Nc1ccc(-c2sc(Nc3cccc4ccccc34)n[n+]2-c2ccccc2)cc1", "values": [{"measurement": "inhibition", "value": "-7.03% (inactive)"}]}, {"smiles": "CSc1ccc(-c2sc(Nc3ccccc3)n[n+]2-c2ccccc2)cc1", "values": [{"measurement": "inhibition", "value": "-11.6% (inactive)"}]}, {"smiles": "CCOC(=O)c1cnc2c(C)c(Cl)ccc2c1N1CCN(CC)CC1", "values": [{"measurement": "inhibition", "value": "-10.3% (inactive)"}]}, {"smiles": "Cc1[nH]c2ccccc2c1-c1nc2ccccc2[nH]c1=O", "values": [{"measurement": "inhibition", "value": "-8.14% (inactive)"}]}, {"smiles": "Cc1[nH]c2ccccc2c1-c1nc2ccccc2[nH]1", "values": [{"measurement": "inhibition", "value": "-3.22% (inactive)"}]}, {"smiles": "COc1ccc(S(=O)(=O)NC2CCCC2)cc1C(N)=O", "values": [{"measurement": "inhibition", "value": "-1.94% (inactive)"}]}, {"smiles": "[O-][n+]1c2ccccc2[n+]([O-])c2cc(O)ccc21", "values": [{"measurement": "inhibition", "value": "37.8% (inactive)"}]}, {"smiles": "O=c1cc(O)c2ccc(O)cc2o1", "values": [{"measurement": "inhibition", "value": "0% (inactive)"}]}, {"smiles": "COc1ccc(C(=O)OCCNC(=O)c2ccncc2)cc1OC", "values": [{"measurement": "inhibition", "value": "-5.77% (inactive)"}]}]}
